Measurements from PubChem BioAssay AID1159580 (chemical genetic matrix, 2015).
Out of some 5,500 compounds screened, about 2,000 (36%) were called active. Inconclusive results (about 18%) are left out. Cut-off read from the data, not from the text of the source: active = normalized growth mostly below about 0.91 (no sharp cut-off); inconclusive = no clear call, values can overlap the other calls; inactive = mostly above about 0.92. Some of the results follow.

Test: chemical genetic growth profiling, strain panel (AID 1159580);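 note: tested at 20 µM; growth read once vehicle control cultures reached saturation at 30 °C; 1 = growth at the plate median or of vehicle wells; lower values mean less growth of the strain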
Details: growth OD

Measured: normalized growth

COc1c(O)cc2c(c1O)[C@H]1O[C@H](CO)[C@@H](O)[C@H](O)[C@@H]1OC2=O
inactive: S. cerevisiae deletion strains, locus YKL009W, strain mrt4, hits give low values 1.01 | S. cerevisiae deletion strains, locus YKL068W, hits give low values 1.01 | S. cerevisiae deletion strains, locus YKL085W, strain MDH1 (second series), hits give low values 1 | S. cerevisiae deletion strains, locus YKL085W, strain MDH1, hits give low values 1 | S. cerevisiae deletion strains, locus YKL160W, strain elf1, hits give low values 1.03 | S. cerevisiae deletion strains, locus YKL190W, strain CNB1, hits give low values 0.975 | S. cerevisiae deletion strains, locus YKR001C, strain vps1, hits give low values 1.01 | S. cerevisiae deletion strains, locus YKR026C, strain gcn3, hits give low values 1.01 | S. cerevisiae deletion strains, locus YKR091W, strain srl3, hits give low values 1.02 | S. cerevisiae deletion strains, locus YLL001W, strain dnm1, hits give low values 1.03 | S. cerevisiae deletion strains, locus YLL026W, hits give low values 1.01 | S. cerevisiae deletion strains, locus YLL041C, strain sdh2, hits give low values 1.02 | S. cerevisiae deletion strains, locus YLR027C, strain aat2, hits give low values 1.02 | S. cerevisiae deletion strains, locus YLR039C, strain RIC1, hits give low values 1.04 | S. cerevisiae deletion strains, locus YLR058C, strain SHM2, hits give low values 0.986 | S. cerevisiae deletion strains, locus YLR102C, strain apc9, hits give low values 1 | S. cerevisiae deletion strains, locus YLR113W, strain HOG1, hits give low values 0.985 | S. cerevisiae deletion strains, locus YLR221C, strain rsa3, hits give low values 1.02 | S. cerevisiae deletion strains, locus YLR258W, strain gsy2, hits give low values 1.04 | S. cerevisiae deletion strains, locus YLR262C, strain YPT6 (second series), hits give low values 1.06 | S. cerevisiae deletion strains, locus YLR262C, strain YPT6, hits give low values 1.07 | S. cerevisiae deletion strains, locus YLR268W, strain sec22, hits give low values 1.01 | S. cerevisiae deletion strains, locus YLR320W, strain mms22, hits give low values 1.05 | S. cerevisiae deletion strains, locus YLR330W, strain CHS5, hits give low values 1.01 | S. cerevisiae deletion strains, locus YLR342W, strain FKS1 (second series), hits give low values 0.902 | S. cerevisiae deletion strains, locus YLR342W, strain FKS1, hits give low values 1.02 | S. cerevisiae deletion strains, locus YLR357W, strain rsc2, hits give low values 1.01 | S. cerevisiae deletion strains, locus YLR370C, strain arc18, hits give low values 1.02 | S. cerevisiae deletion strains, locus YLR371W, strain rom2, hits give low values 1.01 | S. cerevisiae deletion strains, locus YLR384C, strain iki3, hits give low values 1.01 | S. cerevisiae deletion strains, locus YLR418C, strain cdc73, hits give low values 1.02 | S. cerevisiae deletion strains, locus YML016C, strain PPZ1, hits give low values 1 | S. cerevisiae deletion strains, locus YML032C, strain rad52, hits give low values 0.999 | S. cerevisiae deletion strains, locus YML120C, strain ndi1, hits give low values 1.03 | S. cerevisiae deletion strains, locus YML124C, strain tub3, hits give low values 1.01 | S. cerevisiae deletion strains, locus YMR058W, strain fet3, hits give low values 1.01 | S. cerevisiae deletion strains, locus YMR078C, strain ctf18, hits give low values 1.01 | S. cerevisiae deletion strains, locus YMR125W, strain sto1, hits give low values 1.02 | S. cerevisiae deletion strains, locus YMR129W, hits give low values 1.02 | S. cerevisiae deletion strains, locus YMR205C, strain PFK2, hits give low values 1.03 | S. cerevisiae deletion strains, locus YMR223W, strain ubp8, hits give low values 0.993 | S. cerevisiae deletion strains, locus YMR231W, strain pep5, hits give low values 1.02 | S. cerevisiae deletion strains, locus YMR263W, strain SAP30, hits give low values 0.993 | S. cerevisiae deletion strains, locus YMR307W, strain GAS1, hits give low values 0.828 | S. cerevisiae deletion strains, locus YNL067W, strain RPL9B, hits give low values 0.97 | S. cerevisiae deletion strains, locus YNL071W, strain lat1, hits give low values 1.03 | S. cerevisiae deletion strains, locus YNL128W, strain TEP1, hits give low values 1.01 | S. cerevisiae deletion strains, locus YNL153C, strain GIM3, hits give low values 0.999 | S. cerevisiae deletion strains, locus YNL183C, strain NPR1, hits give low values 0.933 | S. cerevisiae deletion strains, locus YNL209W, strain ssb2, hits give low values 1.02 | S. cerevisiae deletion strains, locus YNL233W, strain BNI4, hits give low values 0.939 | S. cerevisiae deletion strains, locus YNL248C, strain rpa49, hits give low values 1.01 | S. cerevisiae deletion strains, locus YNL250W, strain rad50, hits give low values 1.02 | S. cerevisiae deletion strains, locus YNL271C, strain bni1, hits give low values 1.02 | S. cerevisiae deletion strains, locus YNL298W, strain CLA4, hits give low values 1.02 | S. cerevisiae deletion strains, locus YNL307C, strain MCK1, hits give low values 1.01 | S. cerevisiae deletion strains, locus YNL322C, strain KRE1 (second series), hits give low values 1.02 | S. cerevisiae deletion strains, locus YNR049C, strain mso1, hits give low values 1.02 | S. cerevisiae deletion strains, locus YNR052C, strain pop2, hits give low values 0.998 | S. cerevisiae deletion strains, locus YOL006C, strain TOP1, hits give low values 0.973 | S. cerevisiae deletion strains, locus YOL012C, strain htz1 0.964 | S. cerevisiae deletion strains, locus YOL147C, strain pex11, hits give low values 1 | S. cerevisiae deletion strains, locus YOR001W, strain rrp6, hits give low values 1.01 | S. cerevisiae deletion strains, locus YOR061W, strain CKA2, hits give low values 0.995 | S. cerevisiae deletion strains, locus YOR069W, strain VPS5, hits give low values 0.985 | S. cerevisiae deletion strains, locus YOR070C, strain gyp1, hits give low values 1.01 | S. cerevisiae deletion strains, locus YOR080W, strain dia2, hits give low values 1.02 | S. cerevisiae deletion strains, locus YOR083W, strain WHI5, hits give low values 1.03 | S. cerevisiae deletion strains, locus YOR106W, strain vam3, hits give low values 1.02 | S. cerevisiae deletion strains, locus YOR136W, strain idh2, hits give low values 1.02 | S. cerevisiae deletion strains, locus YOR144C, strain elg1, hits give low values 1.01 | S. cerevisiae deletion strains, locus YOR184W, strain ser1, hits give low values 1.02 | S. cerevisiae deletion strains, locus YOR231W, strain MKK1, hits give low values 0.961 | S. cerevisiae deletion strains, locus YOR265W, strain rbl2, hits give low values 1.02 | S. cerevisiae deletion strains, locus YOR270C, strain vph1, hits give low values 1.06 | S. cerevisiae deletion strains, locus YOR290C, strain snf2, hits give low values 0.992 | S. cerevisiae deletion strains, locus YOR316C, strain cot1, hits give low values 1.01 | S. cerevisiae deletion strains, locus YPL051W, strain arl3, hits give low values 1.01 | S. cerevisiae deletion strains, locus YPL055C, strain LGE1, hits give low values 0.967 | S. cerevisiae deletion strains, locus YPL078C, strain atp4, hits give low values 1.03 | S. cerevisiae deletion strains, locus YPL106C, strain sse1, hits give low values 1.02 | S. cerevisiae deletion strains, locus YPL240C, strain hsp82, hits give low values 1.02 | S. cerevisiae deletion strains, locus YPL241C, strain CIN2, hits give low values 0.991 | S. cerevisiae deletion strains, locus YPL256C, strain CLN2, hits give low values 0.935 | S. cerevisiae deletion strains, locus YPR119W, strain clb2, hits give low values 1.01 | S. cerevisiae deletion strains, locus YPR141C, strain kar3, hits give low values 1.01 | S. cerevisiae deletion strains, locus YPR163C, strain tif3, hits give low values 1 | S. cerevisiae deletion strains, locus YPR167C, strain met16, hits give low values 1.02 | S. cerevisiae deletion strains, strain wtn01, hits give low values 1.01 | S. cerevisiae strains, strain wild type, hits give low values 0.957
